Bioassay records deposited in PubChem by National Center for Advancing Translational Sciences (NCATS).
HCMV inh: qHTS Assay for inhibitors of the human cytomegalovirus (HCMV); 4.5% of 410,000 active; AID 1259415, 2018; activity change, negative = inhibition, % at 57.5 µM; HFF cells, HCMV-luciferase reporter, 72 h; stronger effect = lower value; in the data active = activity change below about -60%; inconclusive = no clear call, values can overlap the other calls; inactive = above about -39%
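After 16 h attachment at 37C, HFF cells received test compound and HCMV-luciferase (1 PFU/cell); reporter luminescence read 72 h later, data normalized against buffer-only and known inhibitor Salinomycin.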
HCV inh: qHTS Assay for Inhibitors of Hepatitis C Virus (HCV) | 3.4% of 340,000 active | Huh7.5.1 HCVcc-Cre infection, luciferase reporter, 44 h | AID 651820, 2012 | Potency, µM (series often up to 41.8 µM), without a hit: top-dose activity change, negative = inhibition, most hits filed as inhibitors; active = well fitted inhibition curve with a large enough effect; inconclusive = small, poorly fitted or top-dose-only effect, or another doubt; inactive = no such curve, though single readings can be large or run the other way; note: potency is the fitted concentration of half-maximal effect
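Whole-lifecycle infectious HCVcc-Cre system; cells 1,000/well, compound then virus (~0.5 moi) added 4 h after plating, 44 h culture. Luciferase read 15 sec following 15 min substrate incubation, room temp.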
Vaccinia Venus: qHTS for Stage-Specific Inhibitors of Vaccinia Orthopoxvirus: Venus Reporter Primary qHTS | Vaccinia virus Venus reporter expression, fluorescence | Potency, µM (doses to about 36.5 µM), without a hit: top-dose activity change, negative = inhibition, usual class: inhibitors | 0.46% of 330,000 active; calls by dose curve; tested in A549 cells; note: potency is the fitted concentration of half-maximal effect; nearly all actives have a fitted effect of over 30% in size
FMDV inh: High Throughput Screening for Foot and Mouth Disease Virus Antivirals. FMDV antiviral cell-based qHTS. Potency, µM (series often up to 57.9 µM), inactives show top-dose activity change, negative = inhibition, hits mostly inhibitors. 1.2% of 410,000 active. AID 1159524, 2015; calls by dose curve; tested in HEK293T cells; note: read-out not given here; potency is the fitted concentration of half-maximal effect; nearly all actives have a fitted effect of over 45% in size
VACV mCherry inh: qHTS for Stage-Specific Inhibitors of Vaccinia Orthopoxvirus: mCherry Reporter Primary qHTS. 0.63% of 310,000 active. Vaccinia virus mCherry reporter infection, fluorescence. Potency, µM (highest dose often 36.5 µM), inactives show top-dose activity change, negative = inhibition, most hits filed as inhibitors; calls by dose curve; tested in A549 cells; note: potency is the fitted concentration of half-maximal effect; nearly all actives have a fitted effect of over 35% in size
* hit, by the source's call; i = inactive; ? = inconclusive; . = no result shown; + = active, no number; ! = a repeat was not active. Only some compounds are listed: those with a hit (about 7.3% of all), similar ones and a draw of the others. % is set by controls: 0 for no effect and ±100 for the full control effect.

SMILES | HCMV inh | HCV inh | Vaccinia Venus | FMDV inh | VACV mCherry inh
CCCC(=O)N1CCN(c2nc3ccc(CC)cc3s2)CC1 | -11 | 12% | . | 11% | .
CCOCCCn1c(SCC(=O)Nc2ccccc2OC)nc2ccccc2c1=O | ? | -21% | . | ? | .
C[C@@H]1CN([C@H](C)CO)S(=O)(=O)c2ccc(Br)cc2O[C@@H]1CN(C)Cc1ccc(-c2ccccc2)cc1 | -10 | . | -18% | -23% | -26%
Brc1cc(Br)c2nc3c(cc2c1)CCC3 | -27 | 10µM* | . | 4% | .
CN1CCN(C(CNC(=O)Nc2ccc(Cl)cc2)c2ccc(F)cc2)CC1 (centres undefined) | -25 | ? | . | -2% | .
CCC(C)Sc1ccc(-c2nc3cc(C)ccn3c2NC2CCCCC2)cc1 (centres undefined) | -102*! | ? | ? | ? | -23%
CCN(CC)Cc1ccc(Nc2ccnc3cc(Cl)ccc23)cc1O | . | . | -14% | -12% | i
O=C(CSc1nnc(-c2ccc(Br)cc2)o1)N1CCN(C(=O)c2ccco2)CC1 | -25 | ? | 5µM* | ? | 0.63µM*
O=C(CSc1ccccc1)N1CCN(C(=O)c2ccco2)CC1 | -35 | 16% | . | 6% | .
Fc1ccc(Nc2nc(NCc3ccco3)c3ccccc3n2)cc1 | -13 | 10µM* | . | ? | .
Cc1ccc(C2(C)CC(C)(C)N(C(=O)CSc3nnc(C)s3)c3ccccc32)cc1 (centres undefined) | -39 | ? | -19% | ? | -22%
Cn1cccc1C(=O)Nc1ccc(Cl)c(S(=O)(=O)N2CCCCC2)c1 | -8 | ? | -25% | ? | -22%
O=c1oc2ccccc2c(O)c1[C@H]1c2ccc(O)cc2Oc2c1c(=O)oc1ccccc21 | -93* | -8% | . | ? | .
C(=Nc1cnc2ccccc2c1)c1ccnc2ccccc12 | . | . | 5% | . | -10%
COc1ccccc1NS(=O)(=O)c1cc(NC(=O)c2cc(=O)[nH]c3ccccc23)ccc1N1CCOCC1 | 22 | 25µM* | . | 31% | .
COc1ccc(CC(=O)NCc2ccc3c(c2)CCN3C(=O)c2ccc(C)cc2)cc1OC | -17 | . | -17% | -23% | -22%
COc1ccc2cc(C(=O)C3CCCN(Cc4cnc(N5CCOCC5)s4)C3)ccc2c1 (centres undefined) | -65* | ? | -21% | -19% | ?
C=CCOC(=O)Nc1nc(CCNC(=O)OCc2ccccc2)c(C(=O)O)s1 | 2 | . | 20% | -2% | -13%
COc1ccc(Cl)cc1NC(=S)NCCc1ccc(F)cc1 | . | -29% | . | -15% | .
CN(C)S(=O)(=O)c1cccc(NC(=O)c2cccc(S(=O)(=O)N3CCCCCC3)c2)c1 | -61* | 7.9µM* | ? | ? | -27%
COc1ccc(CNC(=O)c2cc3oc4ccccc4c3n2C)cc1OC | ? | . | 2% | 0% | -6%
Cc1nc2sccn2c(=O)c1CCN1CCC(=C(c2ccc(F)cc2)c2ccc(F)cc2)CC1 | -3 | 3.5µM*! | -23% | -18% | i
CCN(C(=O)c1cc2c(s1)-c1ccccc1S(=O)(=O)C2)c1cc(OC)ccc1OC | 1 | 10µM* | -11% | 0% | -14%
CCN1CCN(Cc2cccc(Oc3ccccc3)c2)CC1 | 0 | -11% | -15% | . | i
COC[C@@H]1CCCN1c1ccc2c(c1)O[C@@H](COCc1ccccc1)CN([C@@H](C)c1ccccc1)S2(=O)=O | -15 | . | -13% | 36% | -11%
SMILES | HCMV inh | HCV inh | Vaccinia Venus | FMDV inh | VACV mCherry inh
CCc1ccc(-n2nc3ccc(NC(=O)c4ccc5c(c4)OCO5)cc3n2)cc1 | -17 | -17% | . | 5% | .
CC(O)(C#CCN1CCCCCC1)c1ccccc1 (centres undefined) | -102* | -16% | -2% | -6% | 3%
Cc1oc(-c2ccccc2F)nc1CSCC(=O)NC1CCC(C)CC1 (centres undefined) | ? | ? | -8% | ? | -24%
O=[N+]([O-])c1ccc(NC(=S)NCCc2ccc(F)cc2)cc1 | -98* | ? | ? | -16% | ?
COc1cccc(C(c2nnnn2Cc2ccccc2)N2CCC(n3c(=O)[nH]c4ccccc43)CC2)c1OC (centres undefined) | -70* | . | -24% | -29% | -11%
O=C(CSc1nc(-c2ccccc2)cs1)N1CCN(C(=O)c2ccco2)CC1 | -103* | -19% | . | ? | .
Cc1ccc(NC(=S)N(Cc2ccco2)C2CCN(C(C)C)CC2)cc1 | -28 | ? | -11% | -3% | -14%
Cc1nn(CCC(=O)NCCc2ccccc2Cl)c(=O)c2nn(-c3ccccc3)c(C)c12 | -62* | -30% | . | -14% | .
COc1ccc(CCN(C)Cc2c(O)ccc3cc(Br)ccc23)cc1OC | -77* | -20% | -7% | ? | -16%
CN1CCN(Cc2cccc(Oc3ccc(Cl)cc3)c2)CC1 | -61* | ? | -18% | . | -11%
COc1ccccc1NC(=O)/C(C#N)=C/c1cccnc1 | 12 | 13% | . | -16% | .
O=Cc1cn(-c2ccccc2)nc1-c1ccc(F)cc1 | -3 | 0% | . | 24% | .
C[C@H](c1ccccc1)N1C[C@H](COCc2ccccc2)Oc2cc(N3CC[C@H](O)C3)ccc2S1(=O)=O | ? | . | -13% | 17% | 2%
COc1ccc2oc(C(=O)c3ccccc3)c(NC(=O)CN3CCN(C)CC3)c2c1 | ? | 1% | -10% | -12% | -19%
CCN(CC)c1nc(Nc2ccc([N+](=O)[O-])cc2)nc(N(CC)CC)n1 | 25 | 11µM* | . | -24% | .
Fc1ccc(NC(=S)NCCc2ccc(Cl)cc2)cc1 | -69* | 8% | -16% | 27% | i
O=C(COc1ccc([N+](=O)[O-])cc1)Nc1ccccc1N1CCCC1 | -64* | 5% | . | ? | .
Cc1cc(NS(=O)(=O)c2ccc(NC(=O)c3cc(-c4cccnc4)nc4ccc(Cl)cc34)cc2)no1 | -2 | 52% | . | 20% | .
O=C(Nc1ccc(F)cc1)Nc1ccc(N2CCCC2)c(S(=O)(=O)Nc2ccccc2Cl)c1 | -100* | 6.3µM* | 11µM* | -22% | 11µM*
O=C(NC(CSSCC(NC(=O)c1ccccc1)C(=O)O)C(=O)O)c1ccccc1 (centres undefined) | -18 | 1.6µM* | 0% | -16% | -3%
CSc1ccc(CN(C)CC(=O)NCc2ccccc2)cc1 | -63* | -11% | -15% | -21% | -4%
O=c1[nH]c2ccccc2n1C1CCN(C(c2cccc3ccccc23)c2nnnn2Cc2ccccc2)CC1 (centres undefined) | -75* | . | -26% | -29% | -6%
COc1cccc(-c2nn(-c3ccccc3)cc2C(=O)n2nnc3ccccc32)c1 | 35 | ? | 0% | 40µM* | -5%
C[C@@H](c1ccccc1)N1C[C@H](COCc2ccccc2)Oc2cc(N3CC[C@H](N(C)C)C3)ccc2S1(=O)=O | -61* | . | -10% | 12% | 13%
